Experimental data: PubChem BioAssay (NCI)
About 79,000 compounds went through this panel and 15% of them were active in at least one assay; those are over-represented in the sample as a whole. Calls of active or inactive are those of the source. No stated cut-off is given here; in the data, active means growth inhibition above about 70%; inactive means the rest.

How the values were obtained:
[1] = NCI Yeast Anticancer Drug Screen. Data for the rad50 strain (AID 155);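 further: 0% = growth of vehicle-only cultures of the same strain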; details: S. cerevisiae rad50 strain growth inhibition, hits give high values
Outline: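 Relative growth inhibition (compound vs vehicle) was measured in yeast with a defined repair-gene alteration.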

[2] = NCI Yeast Anticancer Drug Screen. Data for the mec2-1 strain (AID 157); details: S. cerevisiae mec2-1 strain, hits give high values
Outline: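 Growth inhibition is read against vehicle-treated controls after compound exposure of the mec2-1 yeast strain, which is defective in DNA damage repair or cell cycle control.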

[3] = NCI Yeast Anticancer Drug Screen. Data for the sgs1 mgt1 strain (AID 161);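 further: 0% = growth of cultures given vehicle only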; details: S. cerevisiae sgs1 mgt1 strain, hits give high values
Outline: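 Growth of a repair-deficient yeast mutant was monitored after compound treatment and expressed as inhibition relative to vehicle-treated cultures.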

[4] = NCI Yeast Anticancer Drug Screen. Data for the cln2 rad14 strain (AID 165);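 further: 0% = growth equal to vehicle treated cultures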; details: S. cerevisiae cln2 rad14 strain, hits give high values
Outline: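 Growth inhibition, relative to vehicle-treated controls, is the read-out. The test organism is a yeast strain with defined genetic alterations, cln2 rad14.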

[5] = NCI Yeast Anticancer Drug Screen. Data for the bub3 strain (AID 167); details: S. cerevisiae bub3 mutant strain, hits give high values
Outline: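 Screening used yeast with an engineered genetic alteration affecting cell cycle control. Compound-exposed cultures were compared with vehicle cultures, and reduced growth was taken as inhibition.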

[6] = NCI Yeast Anticancer Drug Screen. Data for the mlh1 rad18 strain (AID 175); details: S. cerevisiae mlh1 rad18 strain growth inhibition, hits give high values
Outline: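 Cells of a genetically altered yeast strain, deficient in DNA damage repair, were treated with compound. Their growth was then compared with that of vehicle-treated cultures to give inhibition.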

[7] = at 5.0 µM (retest, dose inferred, filed as 0.5)
[8] = at 50.0 µM (retest, dose inferred, filed as 5.0)

Measured: growth inhibition

CC(C)(C)c1cc(C(c2cc3c(cc2O)OCO3)N2CCOCC2)cc(C(C)(C)C)c1O (stereo not given)
active: [1]; [7] 87% | [1]; [8] 95% | [2]; [8] 97% | [3]; [7] 99% | [3]; [8] 95% | [3]; at 50.0 µM 72.2% | [4]; [8] 96% | [5]; [8] 96% | [6]; [8] 97%
inactive: [1]; at 50.0 µM 69.9% | [2]; [7] 59% | [2]; at 50.0 µM 64.6% | [4]; [7] 52% | [4]; at 50.0 µM 57.7% | [5]; [7] 68% | [5]; at 50.0 µM 63% | [6]; [7] 69% | [6]; at 50.0 µM 7.8%

Cc1nc(-c2ccc(N=Cc3ccc(N(CCOS(C)(=O)=O)CCOS(C)(=O)=O)cc3)cc2)cs1
inactive: [1]; [7] 1% | [1]; [8] 46% | [1]; at 50.0 µM 46.5% | [2]; [7] -24% | [2]; [8] 9% | [2]; at 50.0 µM 7.75% | [3]; [7] -2% | [3]; [8] 17% | [3]; at 50.0 µM 21.1% | [4]; [7] -2% | [4]; [8] 33% | [4]; at 50.0 µM -45.7% | [5]; [7] -3% | [5]; [8] -10% | [5]; at 50.0 µM -2.55% | [6]; [7] 12% | [6]; [8] 54%
active: [6]; at 50.0 µM 71.8%

CC1CC(OC(=O)Nc2ccccc2)CC(C)(C)C1 (stereo not given)
active: [1]; [8] 76% | [1]; at 50.0 µM 78.8% | [2]; [8] 74% | [2]; at 50.0 µM 80.6% | [3]; [8] 87% | [3]; at 50.0 µM 91.5% | [4]; [8] 81% | [5]; [8] 83% | [5]; at 50.0 µM 90.3% | [6]; [8] 87% | [6]; at 50.0 µM 85.6%
inactive: [1]; [7] -33% | [2]; [7] 9% | [3]; [7] -6% | [4]; [7] 4% | [4]; at 50.0 µM 66.8% | [5]; [7] 10% | [6]; [7] 4%

CCOC(=O)Oc1ccc(C)cc1[N+](=O)[O-]
active: [6]; at 50.0 µM 88.3%
inactive: [1]; [7] -1% | [1]; [8] 13% | [1]; at 50.0 µM 67.6% | [2]; [7] -4% | [2]; [8] 1% | [2]; at 50.0 µM 31.1% | [3]; [7] -1% | [3]; [8] 2% | [3]; at 50.0 µM 47.5% | [4]; [7] 2% | [4]; [8] 12% | [4]; at 50.0 µM 55.6% | [5]; [7] -1% | [5]; [8] 4% | [5]; at 50.0 µM 23.6% | [6]; [7] -3% | [6]; [8] 20%

Cn1c(Sc2ccc(-c3cccnc3)n2C)ccc1-c1cccnc1
inactive: [1]; [7] 11% | [2]; [7] -12% | [3]; [7] -7% | [4]; [7] -15% | [5]; [7] -19% | [6]; [7] -5%
active: [1]; [8] 91% | [1]; at 50.0 µM 97.8% | [2]; [8] 92% | [2]; at 50.0 µM 98.7% | [3]; [8] 97% | [3]; at 50.0 µM 97.5% | [4]; [8] 77% | [4]; at 50.0 µM 98.1% | [5]; [8] 96% | [5]; at 50.0 µM 97.8% | [6]; [8] 95% | [6]; at 50.0 µM 97.3%

COc1cc2c(c(C)c1O)[C@H]1COc3ccccc3[C@H]1O2
inactive: [1]; [7] -24% | [1]; [8] -9% | [2]; [7] -38% | [2]; [8] -9% | [3]; [7] 17% | [3]; [8] 13% | [4]; [7] 10% | [4]; [8] 11% | [4]; at 50.0 µM 57% | [5]; [7] 10% | [5]; [8] 61% | [6]; [7] -22% | [6]; [8] 10% | [6]; at 50.0 µM 65.5%
active: [1]; at 50.0 µM 75.2% | [2]; at 50.0 µM 77.8% | [3]; at 50.0 µM 89.9% | [5]; at 50.0 µM 83.9%

COc1ccccc1/C=C/c1ccnc2ccccc12
active: [1]; [8] 97% | [1]; at 50.0 µM 72.7% | [2]; [8] 97% | [2]; at 50.0 µM 90.2% | [3]; [8] 98% | [3]; at 50.0 µM 88% | [4]; [8] 84% | [5]; [8] 97% | [5]; at 50.0 µM 84.8% | [6]; [8] 96% | [6]; at 50.0 µM 91.7%
inactive: [1]; [7] 31% | [2]; [7] 15% | [3]; [7] 24% | [4]; [7] 13% | [4]; at 50.0 µM 65.1% | [5]; [7] 24% | [6]; [7] 24%

CCOc1ccc2nc([NH-])sc2c1.CCOc1ccc2nc([NH-])sc2c1.[Cl][Pt+2][Cl]
inactive: [1]; [7] -1% | [1]; [8] -1% | [1]; at 50.0 µM 26.4% | [2]; [7] -1% | [2]; [8] 4% | [2]; at 50.0 µM 35.5% | [3]; [7] -1% | [3]; [8] 15% | [3]; at 50.0 µM 47.8% | [4]; [7] -2% | [4]; [8] -7% | [4]; at 50.0 µM 17.9% | [5]; [7] -2% | [5]; [8] -6% | [5]; at 50.0 µM -4.85% | [6]; [7] -2% | [6]; [8] 3% | [6]; at 50.0 µM 62.1%

COC(=O)C1(COCc2ccccc2)CCCC2OC21 (stereo not given)
inactive: [1]; [7] 16% | [1]; [8] -2% | [1]; at 50.0 µM 2.95% | [2]; [7] 6% | [2]; [8] -4% | [2]; at 50.0 µM -5.2% | [3]; [7] -31% | [3]; [8] -2% | [3]; at 50.0 µM 10.4% | [4]; [7] 19% | [4]; [8] 43% | [4]; at 50.0 µM -2.55% | [5]; [7] 5% | [5]; at 50.0 µM 2.45% | [6]; [7] 9% | [6]; [8] 10% | [6]; at 50.0 µM 6.5%
active: [5]; [8] 79%

Cc1cc(NCCCCCCCNc2cc(C)nc3cc(N)ccc23)c2ccc(N)cc2n1
inactive: [1]; [7] 4% | [2]; [7] -11% | [3]; [7] 12% | [4]; [7] 12% | [4]; [8] 45% | [5]; [7] -12% | [6]; [7] -3%
active: [1]; [8] 85% | [1]; at 50.0 µM 79.6% | [2]; [8] 76% | [2]; at 50.0 µM 85.5% | [3]; [8] 78% | [3]; at 50.0 µM 86% | [4]; at 50.0 µM 82% | [5]; [8] 82% | [5]; at 50.0 µM 87% | [6]; [8] 83% | [6]; at 50.0 µM 91.5%
